Laboratory results taken from PubChem BioAssay (NCATS).
Inconclusive results are not listed. Active and inactive are the calls of the source. The call rests on the fitted dose curve; in most records, active means well fitted curve in the direction sought with a large enough effect; inconclusive means small, poorly fitted or top-dose-only effect, or another doubt; inactive means no such curve, though single readings can be large; an effect the other way counts as inactive or inconclusive.

What was measured:
[1] = OV-KATE Cancer Cell Toxicity qHTS against the NCATS CANVASS Library (AID 1347345); further: potency means the concentration at half of the fitted maximal effect
Summary of the method: (§1)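 ATP content after 72 h treatment, detected by CellTiter-Glo luminescence (15min room-temperature development), reflects cell viability. Wells contained 1000 cells and received compounds at 11 concentrations.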

[2] = HPAF-II Cancer Cell Toxicity qHTS against the NCATS CANVASS Library (AID 1347346); further: nearly all actives have a fitted effect of over 55% in size; further: potency means the concentration at half of the fitted maximal effect
Summary of the method: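 1000 HPAF-II cells/well; 4 h pre-incubation; 11-pnt compound titration; 72 h, 37 degrees C/5% CO2; CellTiter-Glo, 15 min RT; luminescence read.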

[3] = OV-SAHO Cancer Cell Toxicity qHTS against the NCATS CANVASS Library (AID 1347348); further: nearly all actives have a fitted effect of over 55% in size; further: potency means the concentration at half of the fitted maximal effect
Summary of the method: as §1

[4] = COV-362 Cancer Cell Toxicity qHTS against the NCATS CANVASS Library (AID 1347352); further: potency means the concentration at half of the fitted maximal effect
Summary of the method: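 1000 cells/well, 4 h pre-incubation 37 °C/5% CO2; 11-pnt titration; 72 h; CellTiter-Glo 15 min RT, luminescence.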

[5] = HPAF-II 24hr Apoptosis Induction qHTS against the NCATS CANVASS Library (AID 1347356)
Summary of the method: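 500 HPAF-II cells/well; compounds in 11-pnt qHTS; 24 h, 37 C/5% CO2; Caspase-Glo 3/7 added, 15 min RT dark; luminescence read. Doxorubicin control.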

[6] = HEK293 18hr Apoptosis Induction qHTS against the NCATS CANVASS Library (AID 1347357)
Summary of the method: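 HEK293 cells (500/well, DMEM + 10% FBS) treated with an 11-point series for 18 h at 37 degrees C. Caspase-3/7 activity read by Caspase-Glo luminescence after 15 min at room temperature.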

[7] = HPAF-II 12hr Apoptosis Induction qHTS against the NCATS CANVASS Library (AID 1347358)
Summary of the method: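 Caspase-Glo 3/7 luminescence (DEVD substrate) reports caspase activity in HPAF-II cells after 12 h compound treatment at 37 degrees C. Compounds were tested in an 11-point series. Doxorubicin served as control.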

[8] = HEK293 24hr Apoptosis Induction qHTS against the NCATS CANVASS Library (AID 1347359)
Summary of the method: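 HEK293 cells (500/well, DMEM + 10% FBS) were exposed to compounds in an 11-point series for 24 hours at 37 degrees C, then caspase-3/7 activity was read by Caspase-Glo DEVD luciferase luminescence after 15 min.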

[9] = HPAF-II 18hr Apoptosis Induction qHTS against the NCATS CANVASS Library (AID 1347360)
Summary of the method: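 HPAF-II cells at 500/well were exposed for 18 h at 37 C to an 11-point compound series. Caspase-3/7 activity was read by Caspase-Glo luminescence after 15 min at RT.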

[10] = target: Luciferin 4-monooxygenase (Photinus pyralis) (UniProt P08659); assay: Firefly luciferase counterscreen qHTS: Assay Interference Panel against the NCATS CANVASS Library (AID 1347363); further: series mostly up to about 57 µM
Summary of the method: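 Purified P. pyralis luciferase was added to compounds (11-point series) preincubated 15 min at room temperature with substrate containing 0.013 mM D-luciferin and 0.013 mM ATP; luminescence was read after 5 min.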

[11] = KB-3-1 Cancer Cell Toxicity qHTS against the NCATS CANVASS Library (AID 1347366); further: nearly all actives have a fitted effect of over 75% in size; further: potency means the concentration at half of the fitted maximal effect
Summary of the method: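 KB-3-1 cells (500/well) in DMEM with 10% FBS were exposed to compounds for 72 h at 37C. Viability was read by CellTiter-Glo luminescence.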

[12] = MCF7 Cancer Cell Toxicity qHTS against the NCATS CANVASS Library (AID 1347369); further: potency means the concentration at half of the fitted maximal effect
Summary of the method: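 MCF7 cells (500/well) were exposed 72 h at 37 °C to compounds in an 11-point series. Viability was read as ATP content by CellTiterGlo luminescence.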

[13] = qHTS for ATAD5 Antagonist screened against the NCATS CANVASS Library (AID 1347370); further: nearly all actives have a fitted effect of over 65% in size; further: potency means the concentration at half of the fitted maximal effect
Summary of the method: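 HEK293T-ATAD5 luc reporter, 2000 cells/well; 5hr attach; cpd + 10 uM 5-FUrd; 16hr 37C, 5% CO2. Readouts: CellTiter-Fluor fluorescence (1hr), then Amplite luciferase luminescence (30min RT).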

[14] = J3T Cancer Cell Toxicity qHTS against the NCATS CANVASS Library (AID 1347371); further: potency means the concentration at half of the fitted maximal effect
Summary of the method: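 Dog glioma J3T, 500 cells/well; cpd 11-pt qHTS; 72 hr, 37C/5% CO2; CellTiterGlo ATP luminescence readout.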

[15] = target: Nuclear receptor subfamily 1 group I member 3 (Homo sapiens) (UniProt Q14994); assay: qHTS for Constitutive Androstane Receptor (CAR) Agonist screened against the NCATS CANVASS Library (AID 1347373);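 further: every well also contained 1.5 µM PK11195 alongside the test compound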
Summary of the method: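 Luciferase read-out (ONE-Glo, 30 min RT) of CYP2B6-2.2kb promoter activity in double-stable HepG2-hCAR cells after 24hr compound exposure with 1.5uM PK11195 present; viability measured first by CellTiter-Fluor.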

[16] = 10-beta competent E. coli microbial cell viability qHTS against the NCATS CANVASS Library (AID 1347376); further: series mostly up to about 46 µM
Summary of the method: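 Luminescence from BacTiter-Glo ATP detection served as the viability read-out; bacteria (0.2 OD) had been incubated overnight at 37C with pin-transferred compounds at 11 concentrations.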

[17] = qHTS for Inflammasome Signaling Inhibitors: IL-1-beta AlphaLISA screen against the NCATS CANVASS Library (AID 1347379);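 further: human THP-1 cells primed with LPS then triggered with ATP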
Summary of the method: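 THP-1, 1 hr compound pre-incubation, then LPS 250 ng/mL + ATP 1.25 mM (final); 16 hr total with compound; IL-1B AlphaLISA, ex 680/em 615 nm; 11-point qHTS, up to 57.5 uM final.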

[18] = Inflammasome Signaling qHTS Counterscreen: IL-1-beta AlphaLISA counterscreen against the NCATS CANVASS Library (AID 1347381);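 further: cell-free check with purified IL-1β in medium and no THP-1 cells; series mostly up to about 57 µM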
Summary of the method: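 Here, no cellular stimulation occurs; compounds in an 11-point series meet 4 pg purified IL-1-beta directly. Bead-based AlphaLISA detection follows (1 h acceptor/antibody, then 30 min donor, dark, room temperature), with excitation at 680 nm.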

[19] = Cytotoxicity qHTS for assessment of Hepg2 cells membrane integrity screened against the NCATS CANVASS Library (AID 1347387)
Summary of the method: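 LDH release read by fluorescence (560 nm ex/590 nm em) after CytoTox-ONE addition and 10 min RT; signal tracks lysed cells. HepG2, 2000 cells/well, plated overnight; compound 5 hr, 37C, 5% CO2, final 0.59 nM - 46 uM, 11 points.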

[20] = Viability qHTS for inhibitors of the SERCaMP assay screened against the NCATS CANVASS Library (AID 1347400); further: nearly all actives have a fitted effect of over 70% in size; further: potency means the concentration at half of the fitted maximal effect
Summary of the method: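 CellTiter-Glo luminescence readout after 48 h compound exposure (11-pnt qHTS series) of SH-SY5Y-GLuc SERCaMP MJH297 cells seeded at 1000 cells/well; bortezomib positive control.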

Measured: Potency

Chain of Luciferin 4-monooxygenase (Photinus pyralis) (P08659 whole entry, looked up): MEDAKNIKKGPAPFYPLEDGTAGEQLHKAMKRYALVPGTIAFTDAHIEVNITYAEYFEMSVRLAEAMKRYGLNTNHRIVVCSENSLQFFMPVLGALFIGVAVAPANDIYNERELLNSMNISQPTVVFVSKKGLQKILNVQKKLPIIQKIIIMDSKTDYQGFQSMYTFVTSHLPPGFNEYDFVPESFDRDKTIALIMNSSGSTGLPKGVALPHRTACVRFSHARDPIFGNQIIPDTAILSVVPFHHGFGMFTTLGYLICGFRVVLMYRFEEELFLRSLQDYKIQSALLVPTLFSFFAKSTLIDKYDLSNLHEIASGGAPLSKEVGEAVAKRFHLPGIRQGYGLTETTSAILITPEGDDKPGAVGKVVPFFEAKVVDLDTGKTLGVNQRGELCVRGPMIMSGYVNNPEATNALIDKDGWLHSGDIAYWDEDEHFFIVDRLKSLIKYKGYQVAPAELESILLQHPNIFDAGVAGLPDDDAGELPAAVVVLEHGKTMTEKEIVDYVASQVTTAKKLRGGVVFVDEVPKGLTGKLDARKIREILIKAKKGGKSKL
Chain of Nuclear receptor subfamily 1 group I member 3 (Homo sapiens) (Q14994 whole entry, looked up): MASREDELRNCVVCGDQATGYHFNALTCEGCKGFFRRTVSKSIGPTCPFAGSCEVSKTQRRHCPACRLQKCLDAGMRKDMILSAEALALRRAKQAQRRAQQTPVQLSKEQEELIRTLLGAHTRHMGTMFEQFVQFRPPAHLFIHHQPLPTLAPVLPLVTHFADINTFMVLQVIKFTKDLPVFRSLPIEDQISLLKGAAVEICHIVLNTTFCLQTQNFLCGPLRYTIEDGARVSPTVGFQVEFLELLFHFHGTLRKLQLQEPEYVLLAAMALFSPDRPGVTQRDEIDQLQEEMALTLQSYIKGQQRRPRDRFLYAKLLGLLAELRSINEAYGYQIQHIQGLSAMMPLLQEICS

C/C=C/C=C/C1(O)C2C=C3C(=O)CC45C(=O)C(O)=C(C)C(=O)C4C1C1(C(=O)C(O)=C(C)C(=O)C351)C2C (stereo not given)
inactive: all assays above

C[C@@H](CCC[C@]1(C)C(=O)C=C[C@]23C[C@H]4C[C@H](O[C@@]4(C)C2)C31)C(=O)N[C@@H](CO)C(=O)O (stereo not given in full)
inactive: all assays above

CO[C@@H]1C[C@@H](C[C@H]2CC[C@H](C)[C@H]([C@@H](C)C(=O)O)O2)O[C@]2(O[C@](C)([C@H]3CC[C@@](C)([C@@H]4O[C@@H]([C@H]5O[C@](C)(O)[C@H](C)C[C@@H]5C)C[C@@H]4C)O3)C[C@H]2C)[C@@H]1C
active: [1] 4.72 µM | [2] 9.43 µM | [3] 0.0941 µM | [4] 4.72 µM | [11] 14.8 µM | [12] 14.7 µM | [13] 14.8 µM | [14] 0.118 µM | [17] 5.44 µM | [20] 10.7 µM
inactive: [5] | [6] | [7] | [8] | [9] | [10] | [15] | [16] | [18] | [19]
